From PubChem BioAssay (NCI)
The panel holds about 83,000 compounds, 20% with a hit somewhere; the sample as a whole holds those more often.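 Growth was measured after 48 h exposure to one concentration of compound in 96-well plates. Values under 10 count as active.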 A number with no mark means an inactive call. The source made the active and inactive calls.

tested on: PC-3 prostate; assay: NCI-60 one-dose screen, 48 h (100 = growth as untreated, 0 = no growth, -100 = all killed); conditions: 10 µM unless noted

| SMILES | growth |
| --- | --- |
| O=[As](O)(O)c1ccccc1[As](=O)(O)O | 93.3% |
| COC(=O)[C@@H](C)C[C@H](Cc1ccccc1)NC(=O)c1csc([C@@H](C[C@H](C(C)C)N(C)C(=O)C2(NC(=O)[C@H]3CCCCN3C)CC2)OC(C)=O)n1 | 12.3% |
| CN1C(=O)C23CC4(C56CC78SSC(CO)(C(=O)N7C5Nc5ccccc56)N(C)C8=O)c5ccccc5NC4N2C(=O)C1(CO)SS3 (stereo not drawn) | -99.5% (active) |
| CCNc1nc(Cl)nc(NCC)n1 | 89.9% |
| COc1ccc(C2=CC(c3ccc(OC)c(OC)c3)c3c(c4ccccc4oc3=O)O2)cc1OC (stereo not drawn) | -18.3% (active) |
| COC(=O)[C@H](Cc1ccccc1)NNC(=O)c1csc([C@@H](C[C@H](C(C)C)N(C)C(=O)[C@@H](NC(=O)[C@H]2CCCCN2C)C2CC2)OC(C)=O)n1 | 13.9% |
| Clc1ccc(CSC(Cn2ccnc2)c2ccc(Cl)cc2Cl)cc1 (stereo not drawn) | 15% |
| C=CC1=C[C@@H]2[C@@H]3O[C@]4(CC[C@H](O4)[C@@H](C)C[C@@H](O)C3=O)C[C@H](O)C3=NCC[C@@]32CC1 | -20.1% (active) |
| COC1CC2c3ccccc3C1C(C)=[N+]2C (stereo not drawn) | 84.8% |
| Cc1cc(N(CCCl)CCCl)ccc1C=Nc1ccc(-c2csc(Cc3ccccc3)n2)cc1 | 53% |
| N/C(=N/N=C/c1ccncc1)N[N+](=O)[O-] | 97.9% |
| CCN1C(=O)C(=C/C=C/c2ccccc2)C(=O)N(CC)C1=O | 61.7% |
| CC(=O)O[C@H](C[C@H](C(C)C)N(C)C(=O)[C@@H](NC(=O)[C@H]1CCCCN1C)C(C)C)c1cccc(C(=O)N[C@@H](Cc2ccccc2)C[C@H](C)C(=O)O)n1 | 26.4% |
